High-throughput results from PubChem BioAssay.
HEK293 tox: kills HEK 293 cells; hit rate 6.6% among 94,000; Potency, µM (highest dose often 115 µM), actives largely listed as inhibitors; HEK 293 viability, ATP luminescence (CellTiter-Glo), 48-72 h; AID 1345083; note: nearly all actives have a fitted effect of over 60% in size
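ATP-coupled CellTiter-Glo luminescence served as viability read-out, recorded 10 min after reagent addition at room temperature. HEK 293 cells, 250 cells/well, had been incubated with pintool-transferred compound for 48 or 72 hr at 37 degree Celsius.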
3T3 cytotox: kills NIH 3T3 cells; NIH 3T3 viability, CellTiter-Glo ATP luminescence, 48-72 h; Potency, µM (highest dose often 96.7 µM), most hits filed as inhibitors; hit rate 4.3% among 94,000; note: nearly all actives have a fitted effect of over 55% in size
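Cytotoxicity is measured as loss of cellular ATP: NIH 3T3 cells (400/well) are exposed to compound for 48 or 72 hr at 37 °C, then CellTiter-Glo luminescence is imaged after 10 min at room temperature.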
SNCA expr inhib: SNCA gene expression inhibition; AID 1671194; hit rate 0.17% among 140,000; Potency, µM (titrated, usually from 57.2 µM), actives largely listed as inhibitors; HEK-293 SNCA-luciferase knock-in, luminescence, 24 h; note: nearly all actives have a fitted effect of over 45% in size
hNpr1 antagonist: antagonists of human natriuretic peptide receptor Npr1; P16066; HEK293 hNpr1 GloSensor cGMP, ANP-stimulated luminescence; Potency, µM (top dose mostly 46.3 µM), hits mostly inhibitors; hit rate 1.6% among 76,000; AID 1347048; calls by dose curve; note: nearly all actives have a fitted effect of over 60% in size
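Compound pre-incubated 30 min at room temperature on GloSensor-loaded HEK293 cells stably carrying hNpr1 and the pGS-40F cGMP biosensor. Stimulation uses hNppA at 0.1 nM final; luminescence is taken at baseline and 20 min post-agonist.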
Luciferase inh: inhibitors of firefly (Photinus pyralis) luciferase | P08659 | purified P. pyralis luciferase, luminescence, biochemical | Potency, µM (doses to about 115 µM), hits mostly inhibitors | hit rate 2.5% among 76,000 | AID 1347043; note: nearly all actives have a fitted effect of over 65% in size
Target sequence (P08659 whole entry, looked up): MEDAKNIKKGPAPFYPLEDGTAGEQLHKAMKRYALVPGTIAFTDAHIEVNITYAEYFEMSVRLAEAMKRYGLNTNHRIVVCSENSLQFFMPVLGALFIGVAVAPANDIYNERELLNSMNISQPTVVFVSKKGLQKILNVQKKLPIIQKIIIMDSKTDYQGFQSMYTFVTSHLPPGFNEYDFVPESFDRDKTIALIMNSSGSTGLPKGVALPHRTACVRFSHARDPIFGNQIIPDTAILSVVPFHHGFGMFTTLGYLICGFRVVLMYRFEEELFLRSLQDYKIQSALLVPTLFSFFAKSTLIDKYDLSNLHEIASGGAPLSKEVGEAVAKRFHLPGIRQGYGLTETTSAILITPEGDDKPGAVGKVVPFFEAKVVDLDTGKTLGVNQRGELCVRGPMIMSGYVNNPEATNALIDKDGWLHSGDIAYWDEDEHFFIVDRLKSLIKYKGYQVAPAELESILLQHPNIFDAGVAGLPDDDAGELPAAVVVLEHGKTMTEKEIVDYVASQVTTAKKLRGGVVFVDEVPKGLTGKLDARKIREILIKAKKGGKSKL
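Cell-free enzyme assay, 10nM P. pyralis luciferase, luciferin and ATP each at 10uM. Inhibition profiled over a 6-point titration, read as luminescence.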
SNCA viab count: cell viability loss counter-screen; HEK-293-SNCA-luc viability, GF-AFC fluorescence, 24 h; Potency, µM (top dose mostly 57.1 µM), most hits filed as cytotoxic; hit rate 0.12% among 150,000; note: nearly all actives have a fitted effect of over 30% in size
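Cytotoxicity counterscreen: after 24 h compound treatment of genome-edited SNCA-luciferase HEK-293 cells, live-cell protease substrate GF-AFC read by fluorescence after 30 min; activity scaled between DMSO (0%) and medium-only (-100%), curves Hill-fitted.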
A number is an active result; 0 = inactive; ? = inconclusive; - = no result given; [ ] = dose if it differs, or a comment. A selection: hits, their analogues and other compounds. The true share with any hit is near 7.4%. Unless noted, calls come from the whole dose curve; as a rule, active = well fitted curve in the direction sought with a large enough effect; inconclusive = small, poorly fitted or top-dose-only effect, or another doubt; inactive = no such curve, though single readings can be large; an effect the other way counts as inactive or inconclusive.

SMILES	HEK293 tox	3T3 cytotox	SNCA expr inhib	hNpr1 antagonist	Luciferase inh	SNCA viab count
O=C(CNC(=O)c1cccc(-c2ccc(C(F)(F)F)cc2)c1)NCC(F)F	?	?	0	-	-	0
N#Cc1cccc(OCc2nc3c(n2Cc2ccccc2)C(=O)N(Cc2ccccc2F)CCN3)c1	?	28µM	?	0	0	?
O=C(Cc1c[nH]c2ncc(-c3cccnc3)cc12)Nc1ccccc1	?	25µM	0	0	0	0
O=C(NCC(F)(F)F)C1CCCN(c2nccc(Nc3ccccc3F)n2)C1 (stereo unspecified)	?	?	?	-	-	0[12.5 µM]
CNC(=O)c1cccc(-c2cnc(Nc3ccc(F)c(Cl)c3)c3c2CCO3)c1	28µM	?	0	0	10µM	?
Cc1cc(C)cc(-c2ccc(CN3C4CCC3CN(C(=O)c3ccncc3)C4)cc2)c1	45µM	?	0	-	-	0
COc1ccccc1-n1c(=O)c(C(=O)N2CCN(C(C)=O)CC2)nc2cccnc21	0	0	0	-	-	0
Cn1ccc2c(C(=O)NCc3cccnc3)nc(-c3ccncc3)cc21	?	?	0	0	?	0
CC(C)S(=O)(=O)N1CCN(c2ccc3nnc(C4CC4)n3n2)CC1	0	0	-	-	-	-
CSCC(=O)N[C@H]1CCN2C(=O)N(c3ccc(C(C)C)cc3)C(=O)[C@@H]2C1	0	0	0	0	32µM	0
O=C1CO[C@H]2CCN(Cc3ccncc3Cl)CC[C@@H]2N1c1ccccc1	45µM	79µM	0	0	0	0
Cc1ccc2c(n1)OC(COc1ccccc1)CN(c1ccccc1)C2=O (stereo unspecified)	?	0	0	-	-	0
COc1ccc(C(=O)N2CCC(c3nc4ccccc4s3)CC2)cc1Cl	-	-	0	-	-	0
Cc1cc(-c2cc3c(cn2)CN(Cc2c[nH]c4ccccc24)CCN3)ccn1	112µM	?	0	0	?	0
COc1cccc(CNC(=O)c2cccc3c2CCN3C(=O)c2ccc(F)cc2)c1	?	?	0	?	?	?
O=C(Nc1ccc(Oc2ccccc2)cc1)O[C@@H]1CO[C@H]2[C@@H]1OC[C@@H]2NC(=O)c1ccccn1	?	?	0	11.2µM	?	?
O=C(Nc1ccccc1)[C@@H]1OCCN(C2CC2)[C@H]1c1ccccc1	0	0	0	-	-	0
Cc1noc(C)c1-c1cc2c(cc(C)n2CCN(C)C)c(-c2ccc(CO)cc2)n1	79µM	?	0	0	0	0
Cn1c2c(c3cc(F)ccc31)CN(C(=O)Nc1ccc(F)c(Cl)c1)CC2	32µM	13µM	?	?	?	?
O=C(c1ccc(Cl)cc1)N1CC2(CCN(Cc3c[nH]c4ccccc34)CC2)Cc2ccccc21	20µM	11µM	?	-	-	?
CC(C)CNC(=O)c1ccc2nnc(-c3cc(C(F)(F)F)cc(C(F)(F)F)c3)n2c1	?	?	0	-	-	0
CCN1c2cc(C(=O)Nc3ccc(N4CCOCC4)cc3)ccc2C(=O)N2CCCCC21 (stereo unspecified)	?	20µM	0	0	0	0[12.5 µM]
CC1(C)[C@H](Cc2cc(CC3CCCCC3)on2)C[C@@H]1NS(C)(=O)=O	71µM	?	0	0	0	0
Cc1ccc(NC2=N[C@H]3[C@@H](O)[C@H](O)C[C@H](C(=O)N4CCC(C(N)=O)CC4)[C@H]3S2)cc1	0	0	0	0	50µM	0
CCc1ccccc1CN1CCCC12Cc1ccccc1CNC2=O (stereo unspecified)	79µM	?	0	-	-	0
SMILES	HEK293 tox	3T3 cytotox	SNCA expr inhib	hNpr1 antagonist	Luciferase inh	SNCA viab count
Cc1ccc([S+](=O)([O-])N2CCN(Cc3ccccc3-c3cccnc3)CC2)cc1	?	?	?	-	-	0[12.5 µM]
O=C(Cc1ccccc1)N1CCCC2(CC(c3cccc(C(F)(F)F)c3)=NO2)C1 (stereo unspecified)	?	?	0	-	-	0
C[S+](=O)([O-])CCn1ncc2cc(OCC3CCN(Cc4cccs4)CC3)ccc21	?	?	0	0	63.1µM	0
CCN1c2cc(C(=O)Nc3ccc(Br)cc3)ccc2C(=O)N2CCCCC21 (stereo unspecified)	?	?	0	0	0	0[12.5 µM]
CN1CC(=O)N(c2ccccc2F)Cc2c(NCCc3ccc(Cl)cc3)ncnc21	45µM	40µM	?	0	0	0
O=C(CNC(=O)c1cccc(-c2ccsc2)c1)NCc1ccccc1Cl	?	?	?	-	-	0
COc1ccccc1-c1ccc2ncc(Nc3ccc(CN4CCN(C)CC4)cc3)n2n1	50.1µM	25.1µM	0	0	0	0
CC[C@H](CO)Nc1nc(Nc2cccc(-c3ccccn3)c2)c2ncn(C(C)C)c2n1	-	-	-	-	-	0
COc1cccc(OCc2nc3c(n2Cc2ccccc2)C(=O)N(CCOc2ccccc2)CCN3)c1	32µM	20µM	0	?	0	0
Cc1cc(-c2cc3c(cn2)CN(Cc2ccc(C(F)(F)F)cc2)CCN3)ccn1	63.1µM	79.4µM	0	28.2µM	63.1µM	0
Cc1noc(C)c1[S+](=O)([O-])NC1CCCN(CCn2nc3n(c2=O)CCCC3)C1 (stereo unspecified)	0	0	-	-	-	-
CCCC(=O)N1CCCN(c2ccnc3ccnn23)CC1	0	0	0	-	-	0
C[S+](=O)([O-])N1CCC(c2nnc3n2C(C(=O)NCc2ccccc2F)CC3)CC1 (stereo unspecified)	0	0	0	-	-	0
Cn1nc(-c2ccncc2)cc1NC(=O)c1ccc(C(F)(F)F)cc1	11µM	?	0	-	-	0
O[C@@H]1CN(Cc2ccc(-n3cccn3)cc2)CC[C@H]1c1ccc(F)cc1	39.8µM	0	0	?	0	0
COc1ccc(-n2nc(C3CCCN(Cc4cccc5ccccc45)C3)[nH]c2=O)cc1 (stereo unspecified)	?	?	0	0	0	0
Cc1ccc(CN2CC[C@H](c3nc4cc(C)ccc4o3)C2)cc1	?	?	0	0	45µM	0
NC(=O)c1ccc([N+](=O)[O-])cc1Cl	-	-	0	-	-	0
O=C(Cc1c[nH]c2ccccc12)N1CCCN(c2cc(-c3ccc(Cl)cc3)[nH]n2)CC1	45µM	35µM	?	?	0	?
Cc1ccc(C(=O)NC2CCN(c3nc4ncccc4o3)C2)cc1 (stereo unspecified)	0	0	0	-	-	0
